TGFb inhibitor: qHTS for Inhibitors of TGF-b; HepG2 CAGA-GFP TGF-b/SMAD3 reporter, GFP fluorescence, 18 h; TGF-beta stimulated, 500 pg/mL final; AID 588855, 2011; Potency, µM (doses to about 46.1 µM), without a hit: at the top dose activity, negative = inhibition, hits mostly inhibitors; 1.2% of 410,000 active; also: % is scaled to controls: 0 for no effect and ±100 for the full control effect; nearly all actives have a fitted effect of over 65% in size
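Inhibition of TGF-beta-driven CAGA-GFP reporter expression in HEPG2 cells is measured by cellular GFP fluorescence after 18 h stimulation with 500 pg/mL recombinant TGF-beta in 1% FBS medium at 37 degrees C.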
ATXN2 expr inh: Primary qHTS for Inhibitors of ATXN expression | HEK-293 ATXN2-luciferase reporter, luminescence, 24 h | Potency, µM (doses to about 57 µM), for inactives: at the top dose activity change, negative = inhibition, most hits filed as inhibitors | 0.72% of 360,000 active | AID 1745845, 2022; also: % is scaled to controls: 0 for no effect and ±100 for the full control effect; nearly all actives have a fitted effect of over 55% in size
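ATXN2-luciferase reporter cells (luciferase flanked by upstream and downstream ATXN2 gene portions) were treated 24 h at 37 °C with compounds at up to 57 uM. SteadyGlo luminescence gave expression; GF-AFC fluorescence gave viability.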
DT40 TDP1 no CPT: qHTS for Inhibitors of human tyrosyl-DNA phosphodiesterase 1 (TDP1): qHTS in cells in absence of CPT. DT40 Tdp1-/- hTDP1 cells, no CPT, ATP luminescence, 48 h. Potency, µM (doses to about 46.2 µM), for the others: at the highest dose activity change, negative = growth inhibition, actives largely listed as inhibitors. 15% of 420,000 active; also: % is scaled to controls: 0 for no effect and ±100 for the full control effect; nearly all actives have a fitted effect of over 55% in size
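Growth kinetics read by CellTiter-Glo luminescence after ≥48 hr at 37 °C. Cells: DT40 Tdp1-/- stably carrying human TDP1, 400 per well, compound exposure in the absence of CPT (DMSO vehicle).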
HepG2 tox-1: qHTS for Inhibitors of TGF-b: Cytotox Counterscreen. HepG2 CAGA-GFP viability, ATP luminescence, 18 h. Potency, µM (series often up to 46.1 µM), for the others: at the top dose activity change, negative = cytotoxicity, usual class: cytotoxic. 0.76% of 410,000 active. AID 588856, 2011
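HepG2 CAGA-GFP cells (1000/well, DMEM with 1% FBS) received compound, then TGF-beta at 500 pg/mL final, and were incubated 18 hours at 37 degrees C. Viability was read by CellTiter-Glo luminescence. Media-only wells were set as complete cell-killing and DMSO as no toxicity.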
TDP1 cell CPT: qHTS for Inhibitors of human tyrosyl-DNA phosphodiesterase 1 (TDP1): qHTS in cells in presence of CPT; 12% of 420,000 active; Potency, µM (series often up to 46.2 µM), without a hit: at the highest dose activity change, negative = growth inhibition, most hits filed as inhibitors; chicken DT40 Tdp1-/-;hTDP1 cells + 20 nM CPT, ATP luminescence, 48 h; also: % is scaled to controls: 0 for no effect and ±100 for the full control effect; nearly all actives have a fitted effect of over 55% in size
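Chicken DT40 Tdp1-/- cells stably complemented with human TDP1 were seeded at 400 cells/well in medium containing 20 nM camptothecin, exposed to pin-transferred compounds, and grown at 37 °C for at least 48 hr. Viability was read as ATP luminescence.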
ATXN viability: Viability Counterscreen for Primary qHTS for Inhibitors of ATXN expression; S2 cells (HEK-293 line with an ATXN2-luciferase reporter) viability, CellTiter-Fluor protease fluorescence, 24 h; Potency, µM (doses to about 56.7 µM), hits mostly cytotoxic; 0.49% of 400,000 active; also: nearly all actives have a fitted effect of over 40% in size
TGFb CAGA inh: qHTS for Inhibitors of TGF-b: Confirmation of Cherry Picks; shares compounds with TGFb inhibitor; HepG2 CAGA-GFP TGF-b reporter, GFP fluorescence, 18 h; cells stimulated with TGF-beta, 500 pg/mL; Potency, µM (series often up to 46.1 µM), inactives show at the top dose activity, negative = inhibition, hits mostly inhibitors; 63% of 1,600 active; AID 720534, 2013; also: % is scaled to controls: 0 for no effect and ±100 for the full control effect; nearly all actives have a fitted effect of over 65% in size
HepG2 tox-2: qHTS for Inhibitors of TGF-b: Cytotox Counterscreen for Cherry Picks | shares compounds with TGFb inhibitor | HepG2 CAGA-GFP viability, ATP luminescence, 18 h; cells stimulated with TGF-beta, 500 pg/mL | Potency, µM (doses to about 46.1 µM), for inactives: at the highest dose activity, negative = cytotoxicity, actives largely listed as inhibitors | 27% of 1,600 active | AID 720535, 2013; also: % is scaled to controls: 0 for no effect and ±100 for the full control effect; nearly all actives have a fitted effect of over 70% in size
CCL64 TGFb inh: qHTS for Inhibitors of TGF-b: CCL64 Cells Orthogonal Assay for Cherry Picks; AID 720536, 2013; shares compounds with TGFb inhibitor; Potency, µM (top dose mostly 46.1 µM), inactives show top-dose activity, negative = inhibition, usual class: inhibitors; CCL64 CAGA-GFP reporter, TGF-b stimulated, GFP fluorescence, 18 h; 41% of 1,600 active; also: nearly all actives have a fitted effect of over 65% in size
COP TGFb inh: qHTS for Inhibitors of TGF-b: Hit Validation in HepG2 Cells using COP promoter; shares compounds with TGFb inhibitor; HepG2 COP-GFP TGF-b reporter, GFP fluorescence, 18 h; cells stimulated by added recombinant TGF-beta; Potency, µM (highest dose often 46.1 µM), for the others: at the top dose activity, negative = inhibition, usual class: inhibitors; 3% of 1,600 active; AID 720537, 2013; also: nearly all actives have a fitted effect of over 70% in size
Active calls of the source: *; i = inactive; ? = inconclusive; . = no result given. Sampled rows, rich in hits. Any-hit rate of the full collection: about 17%. Calls follow the shape of the dose curve; as a rule, active = well fitted curve in the direction sought with a large enough effect; inconclusive = small, poorly fitted or top-dose-only effect, or another doubt; inactive = no such curve, though single readings can be large; an effect the other way counts as inactive or inconclusive. Potency is read from the fitted curve at half-maximal effect.

SMILES	TGFb inhibitor	ATXN2 expr inh	DT40 TDP1 no CPT	HepG2 tox-1	TDP1 cell CPT	ATXN viability	TGFb CAGA inh	HepG2 tox-2	CCL64 TGFb inh	COP TGFb inh
COc1cccc(NC(=O)Nc2nc(SC(C)(C)C)ns2)c1	6.31µM*	?	?	-103.9%	14.6µM*	?	10.3µM*	?	8.2µM*	41.4%
O=c1c2ccccc2c(=O)n(Cc2ccccc2)n1Cc1ccccc1	11.2µM*	-21.9%	-17.8%	-15.6%	6.2%	i	?	-29.0%	18.4µM*	?
Cc1ccc2c(CN3CCN(CCO)CC3)cc(=O)oc2c1	10.3%	1.2%	1.5%	-2.8%	-11.2%	i	.	.	.	.
O=C(Nn1c(SCc2ccc(F)cc2)nc2ccsc2c1=O)c1ccccc1	11.2µM*	8.3%	?	-2.2%	-25.1%	i	16.4µM*	?	?	53.1%
CN(CCc1ccccc1)C(=O)c1ccc(NC(=O)Cc2ccc(NC(=O)C3CCN(C(=O)c4ccccc4)CC3)cc2)cc1	1.2%	-5.8%	?	-12.7%	?	i	.	.	.	.
CC1(C(=O)Nc2ccc(Cl)c(Cl)c2)CCN1C(=O)C1CCCCC1 (centres undefined)	-20.2%	1.4%	?	-12.7%	?	i	.	.	.	.
CCc1ccccc1NC(=O)c1ccc2c(c1)c(C)c(C)n2Cc1ccccc1	0.0%	.	?	-35.2%	?	.	.	.	.	.
c1ccc(CN2CCC3CC2c2cc(N4CCCCC4)ccc23)cc1 (centres undefined)	-4.7%	-15.3%	?	-7.4%	?	i	.	.	.	.
COc1ccc(CNC(=O)C[C@H]2C[C@H](C(=O)N(C(C)C)C(C)C)[C@@]3(C)c4[nH]c5ccc(Cl)cc5c4CCN3C2=O)cc1OC	14.1µM*	?	18.4µM*	-11.9%	18.4µM*	?	8.2µM*	?	?	61.6%
CCSc1nsc(NC(=O)Nc2cccc(F)c2)n1	7.08µM*	?	4.11µM*	-41.0%	20.6µM*	?	7.31µM*	6.51µM*	?	103.8%
CN1CCN(S(=O)(=O)c2ccc(Sc3nc4ccccc4[nH]3)c3nsnc23)CC1	10µM*	7.8%	-25.5%	1.0%	-23.4%	i	-19.5%	5.8%	6.1%	8.8%
CCCS(=O)(=O)NC(=O)C1(C)CCN(C(=O)c2ccc(C(F)(F)F)nc2C)C1 (centres undefined)	-0.4%	6.4%	3.8%	1.9%	-5.4%	i	.	.	.	.
COc1cccc(Nc2nc(NCC3CCCO3)c3ccccc3n2)c1 (centres undefined)	6.31µM*	?	5.17µM*	10µM*	6.51µM*	?	?	?	20.6µM*	90.7%
COc1ccc(-c2nc(C)c(CCNC(=O)C(=O)Nc3ccccc3F)s2)cc1	2.4%	7.1%	.	1.0%	.	i	.	.	.	.
CCN(CC)CCCNC(=O)c1ccc2nc(CCc3ccccc3)oc2c1	?	9.7%	?	-8.3%	?	i	.	.	.	.
COc1ccccc1NC(=O)c1cc2cc(Br)ccc2cc1O	5.62µM*	.	3.66µM*	-49.0%	6.51µM*	i	7.31µM*	8.2µM*	5.8µM*	68.4%
CC(c1ccccc1)n1cnc2ccccc2c1=O (centres undefined)	1.3%	1.5%	-17.6%	-9.7%	-15.5%	i	.	.	.	.
CC1=C(C(=O)N(C)C)CC(CC(=O)NCCCN(C)C)C(=O)N1Cc1ccc(C(C)(C)C)cc1 (centres undefined)	10.1%	11.7%	1.0%	-3.0%	-6.5%	i	.	.	.	.
COc1ccc(OC)c(C2SCCN2S(=O)(=O)c2cccc(C(F)(F)F)c2)c1 (centres undefined)	?	-5.1%	?	-19.6%	16.4µM*	i	?	-21.4%	-15.4%	-4.5%
CCC(=O)Nc1c2c(nn1-c1ccc(OC)cc1)CSC2	-9.1%	.	10.0%	-13.2%	9.6%	i	.	.	.	.
CC1(C(=O)NCC2CCCCC2)CCN1C(=O)Cc1ccc(-c2ccccc2)cc1 (centres undefined)	?	-4.3%	23.1µM*	-53.2%	?	i	-8.1%	-28.9%	?	15.4%
c1ccc(-c2nc3nonc3nc2-c2ccccc2)cc1	8.91µM*	?	13µM*	10µM*	20.6µM*	?	14.6µM*	?	?	?
Cc1ccc(NC(=O)Cc2ccccc2F)cc1S(=O)(=O)N1CCCCCC1	11.2µM*	-25.1%	?	-29.8%	?	?	8.2µM*	?	-22.8%	16.1%
COc1cc(C(=O)NCCCc2ccccc2)cc(OC)c1OC	11.5%	-10.6%	-39.3%	-2.7%	12.4%	i	.	.	.	.
COc1ccc([C@H]2CC(=O)C=C(c3cccc(Br)c3)C2)cc1OC	4.47µM*	0.0%	13µM*	12.5%	?	?	?	-28.1%	?	28.0%
CN1CCN(c2ccc(S(=O)(=O)N3CCOCC3)cc2NC(=O)CC(C)(C)C)CC1	8.2%	3.0%	2.9%	-5.3%	?	i	.	.	.	.
COc1cccc(NC(=O)C(NCCC(C)C)c2ccccc2)c1 (centres undefined)	12.6µM*	-7.0%	?	-30.8%	?	i	?	-5.2%	-27.9%	-6.3%
